Results as given in PubChem BioAssay (Tox21).
Values joined by “and” are separate entries in the source; they are usually repeats but may differ in a detail not shown here. Identical values can stand only once. Inconclusive results are not listed. Active and inactive are the calls of the source. Calls follow the shape of the dose curve; as a rule, active = well fitted inhibition curve with a large enough effect in the signal ratio in the repeat runs (not every such curve was filed as active); inconclusive = weak or mixed curves, or effect the other way; inactive = no such curve, though single readings can be large or run the other way; the % refers to the signal ratio.

Each compound was assayed against Estrogen receptor beta (Homo sapiens) (UniProt Q92731) (assay: qHTS assay to identify small molecule antagonists of the estrogen receptor beta (ER-beta) signaling pathway (AID 1259378)). Conditions: ER-beta-UAS-bla HEK293T, beta-lactamase FRET ratio, 16 h; series mostly up to 92.4 µM; activity, negative = inhibition: at the top concentration.
Description: National Center for Advancing Translational Sciences [NCATS]
NIH Chemical Genomics Center [NCGC]
U.S. Environmental Protection Agency [EPA]
National Institutes of Environmental Health Sciences [NIEHS]
National Toxicology Program [NTP]
U.S. Food and Drug Administration [FDA]
Estrogen receptor (ER), a nuclear hormone receptor, plays an important role in development, metabolic homeostasis and reproduction. Two subtypes of ER, ER-alpha and ER-beta, have similar expression patterns with some uniqueness in both types. Endocrine disrupting chemicals (EDCs) and their interactions with steroid hormone receptors like ER causes disruption of normal endocrine function. To identify the compounds that inhibit ER signaling, an ER-beta-UAS-bla GripTite cell line (Life Technologies, Madison, WI, USA) containing a beta-lactamase reporter gene under the control of an UAS response element was used to screen Tox21 10K compound library.
Tox21 Assay Protocol Summary:
ER-beta-UAS-bla HEK293T cells were dispensed at 2,000 cells/4 uL of assay medium containing 2% charcoal stripped FBS per well into black wall/clear-bottom 1536-well plates using a Multidrop Combi (ThermoFisher Scientific, Waltham, MA) dispenser. After the assay plates were incubated at a 37C and 5% CO2 for 6 hr, 23 nL of compounds dissolved in DMSO, positive controls or DMSO only was transferred to the assay plate by a Pintool station (Kalypsys, San Diego, CA), followed by addition of 1 uL (1nM as final concentration) of 17-beta-estradiol (E2) in assay medium using a BioRAPTR FRD (Flying Reagent Dispenser, Aurora Discovery, San Diego, CA). The plates were incubated at 37C and 5% CO2 for 16 hr. Then 1 uL of LiveBLAzerTM B/G FRET substrate was added using a Flying Reagent Dispenser, the plates were incubated at room temperature for 2 hours, and fluorescence intensity was measured by an Envision plate reader (PerkinElmer, Shelton, CT).
% is scaled to controls: 0 for no effect and ±100 for the full control effect; potency is read from the fitted curve at half-maximal effect.

Sequence of Estrogen receptor beta (Homo sapiens) (Q92731 whole entry, looked up): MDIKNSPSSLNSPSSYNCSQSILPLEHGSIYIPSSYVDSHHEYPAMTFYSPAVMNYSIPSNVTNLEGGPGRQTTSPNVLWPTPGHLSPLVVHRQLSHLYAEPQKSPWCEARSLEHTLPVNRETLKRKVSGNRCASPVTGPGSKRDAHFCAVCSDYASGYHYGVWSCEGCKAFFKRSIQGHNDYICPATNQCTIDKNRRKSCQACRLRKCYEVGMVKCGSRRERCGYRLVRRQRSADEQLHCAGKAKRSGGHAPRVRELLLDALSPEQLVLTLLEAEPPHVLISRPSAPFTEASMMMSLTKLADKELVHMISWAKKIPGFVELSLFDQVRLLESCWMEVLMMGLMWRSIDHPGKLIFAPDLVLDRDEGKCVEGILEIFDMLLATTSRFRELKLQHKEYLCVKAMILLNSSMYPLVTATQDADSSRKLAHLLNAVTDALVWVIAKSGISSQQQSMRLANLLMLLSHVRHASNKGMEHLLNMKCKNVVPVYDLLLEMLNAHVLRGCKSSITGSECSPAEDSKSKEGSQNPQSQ

Row | SMILES | activity, negative = inhibition | Potency
1 | O=C(NC(=O)c1c(F)cccc1F)Nc1cc(Cl)c(OC(F)(F)C(F)F)c(Cl)c1 | 6.61% (inactive) | 
2 | COc1ccc(OC)c(CC(C)N)c1 (stereo not given) | 1.83% (inactive) | 
3 | CC(C)OC(=O)C(O)(c1ccc(Cl)cc1)c1ccc(Cl)cc1 |  | 30.6 µM (active)
4 | CC(C)CC(C)Nc1ccc(Nc2ccccc2)cc1 (stereo not given) |  | 30.1 µM (active)
5 | Clc1ccc(C(c2ccccc2Cl)C(Cl)(Cl)Cl)cc1 (stereo not given) |  | 6.15 µM (active) and 8.02 µM (active)
6 | Cc1cc(C)cc(OP(=O)(Oc2cc(C)cc(C)c2)Oc2cc(C)cc(C)c2)c1 | 0.158% (inactive) | 
7 | CCN | -10.8% (inactive) | 
8 | O=c1[nH]c2ccccc2n1C1CCN(CCCC(c2ccc(F)cc2)c2ccc(F)cc2)CC1 |  | 17.2 µM (active)
9 | CC1(C)C(/C=C(\Cl)C(F)(F)F)C1C(=O)OC(C#N)c1cccc(Oc2ccccc2)c1 (stereo not given) | 8.76% (inactive) | 
10 | ClC1=C(Cl)[C@]2(Cl)[C@@H]3[C@@H](Cl)[C@H](Cl)C[C@@H]3[C@@]1(Cl)C2(Cl)Cl | -25.1% (inactive) | 
11 | Cc1cc(C)c(C2=C(OC(=O)CC(C)(C)C)C3(CCCC3)OC2=O)c(C)c1 | 12.3% (inactive) | 
12 | CC(C)C1CCC(Cc2ccc(Cl)cc2)C1(O)Cn1cncn1 (stereo not given) |  | 24.1 µM (active)
13 | CCCCOP(=O)(CCCC)OCCCC | 10.7% (inactive) | 
14 | Oc1ccc(C(=C(Cl)Cl)c2ccc(O)cc2)cc1 |  | 3.43 µM (active)
15 | CN(CCCC(O)c1cccnc1)N=O (stereo not given) | 11.8% (inactive) | 
16 | CC(C)CBr | 2.76% (inactive) | 
17 | N#CCCSCCC#N | -17.6% (inactive) | 
18 | CCCCCCCCCCBr | -17.4% (inactive) | 
19 | ClC1=C(Cl)[C@]2(Cl)[C@@H]3[C@@H](Cl)[C@@H](Cl)C[C@@H]3[C@@]1(Cl)C2(Cl)Cl | 2.39% (inactive) | 
20 | N#CCCO | -0.607% (inactive) | 

Row | SMILES | activity, negative = inhibition | Potency
21 | N#Cc1ccccc1Cl | -3.89% (inactive) | 
22 | O=C(Nc1ccc2[nH]ccc2c1)c1cc2cc(F)ccc2n1Cc1cccc(F)c1 |  | 17.2 µM (active)
23 | Cc1cc(N=Nc2ccccc2C)ccc1N |  | 19.3 µM (active)
24 | CC(Cc1ccc(C(C)(C)C)cc1)CN1C[C@@H](C)O[C@@H](C)C1 (stereo not given in full) | 0.818% (inactive) | 
25 | CC1(C)[C@H](C(=O)O[C@H](C#N)c2cccc(Oc3ccccc3)c2)[C@@H]1/C=C(\Cl)C(F)(F)F |  | inactive
26 | C[C@]12Cc3nonc3C[C@@H]1CC[C@@H]1[C@@H]2CC[C@@]2(C)[C@H]1CC[C@]2(C)O |  | 18.8 µM (active)
27 | ClCc1ccccc1CCl | 17.4% (inactive) | 
28 | CC(C)(C)OO | -20.5% (inactive) | 
29 | BrCBr | -2.34% (inactive) | 
30 | Clc1ccc(C(Cl)(Cl)Cl)c(Cl)c1 | -4.91% (inactive) | 
31 | Clc1ccc(-c2ccccc2)cc1 | 9.02% (inactive) | 
32 | O=C1NCN(c2ccccc2)C12CCN(CC1COc3ccccc3O1)CC2 (stereo not given) | -0.711% [at 42.5 µM] (inactive) | 
33 | COc1ccc(/C(=C/C(=O)N2CCOCC2)c2ccc(Cl)cc2)cc1OC | -23.7% (inactive) | 
34 | CC(C)CCCCCOC(=O)c1ccccc1C(=O)OCCCCCC(C)C | -3.06% (inactive) | 
35 | COc1cc(N)c(Cl)cc1C(=O)NC1CN2CCC1CC2 (stereo not given) | 4.75% [at 42.5 µM] (inactive) | 
36 | O=[N+]([O-])c1cc(Cl)ccc1Cl | 11.3% (inactive) | 
37 | O=C(CCl)Nc1ccccc1 |  | 27.3 µM (active)
38 | Cc1cccc(OP(=O)(Oc2cccc(C)c2)Oc2cccc(C)c2)c1 | 2.32% (inactive) | 
39 | ClC1=C(Cl)C2(Cl)C3C(Cl)C(Cl)CC3C1(Cl)C2(Cl)Cl (stereo not given) |  | 12.2 µM (active) and 27.3 µM (active)
40 | Brc1c(Br)c(Br)c(Oc2c(Br)c(Br)c(Br)c(Br)c2Br)c(Br)c1Br | -4.25% [at 19 µM] (inactive) | 
